Sampled rows, rich in hits. Any-hit rate of the full collection: about 4.1%.
DAX1 inh-1: DAX1 (NR0B1) inhibition, primary screen. 1.1% of 370,000 active. AID 652010. HEK293T StAR-luciferase reporter, SF-1/DAX-1 repression relief. inhibition, % at 6.8 µM;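 active = inhibition above the mean over all tested compounds plus 3 SD, cut at about 3.6% in these data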;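 note: higher inhibition means more luminescence from relief of DAX-1 repression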
ssDAF12 agonist: activates DAF-12 receptor from parasite S. stercoralis; 1% of 370,000 active; activation, % at 6.8 µM; HEK293 ssDAF-12/GRIP1 lit1-tk-luc reporter, luminescence; % of 3 µM dafachronic acid response; AID 652126;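 active = activation above the mean over all tested compounds plus 3 SD, cut at about 0.9% in these data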
hgDAF12 agonist: activates the H. glycines DAF-12 receptor ligand-binding domain | HEK293 GAL4-hgDAF12 UAS-luciferase reporter, agonist luminescence; normalized to butyrate control | activation, % at 6.8 µM | 1.8% of 370,000 active | AID 687014;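 active = activation above a cutoff set at the mean of all screened compounds plus 3 SD, cut at about 10% in these data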
hcDAF-12 act: activates DAF-12 receptor from parasite H. contortus; HEK293 hcDAF-12 lit1-tk-luc reporter, luminescence; 0% DMSO, 100% Δ7-dafachronic acid; AID 652067; activation, % at 6.8 µM; 1.4% of 370,000 active;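 active = activation above the mean of all tested compounds plus 3 SD, cut at about 5.5% in these data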
DAX1 inh-2: inhibitors of human orphan nuclear receptor DAX1 (NR0B1); HEK293 Gal4-DAX1 luciferase reporter, luminescence; 0.99% of 340,000 active; inhibition, % at 6.75 µM;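 active = inhibition above the mean over all tested compounds plus 3 SD, cut at about 4.2% in these data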;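 note: inhibition shows as a rise in luminescence from relieved DAX1 repression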
Target sequence (P51843 207-470 limits assumed): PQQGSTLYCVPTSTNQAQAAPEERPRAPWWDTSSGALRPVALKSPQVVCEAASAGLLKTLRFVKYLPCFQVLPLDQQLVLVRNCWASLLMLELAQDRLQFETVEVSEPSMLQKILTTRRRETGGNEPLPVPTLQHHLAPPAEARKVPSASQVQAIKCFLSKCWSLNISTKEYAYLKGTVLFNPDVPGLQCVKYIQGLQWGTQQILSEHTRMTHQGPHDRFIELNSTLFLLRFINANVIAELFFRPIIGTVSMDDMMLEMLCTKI
hgDAF12 ag: confirmation of H. glycines DAF-12 agonists; activation, % at 6.8 µM; 80% of 3,300 active; shares compounds with hgDAF12 agonist; AID 743050; HEK293 GAL4-hgDAF12 luciferase reporter, agonist mode; percent of butyrate response;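 active = mean activation over triplicate wells above the hit cutoff derived from the earlier primary screen, cut at about 11% in these data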
LXRb DAF12 ctr: LXR-beta agonism as DAF-12 counter-screen. shares compounds with hgDAF12 agonist. HEK293 Gal4-LXR luciferase reporter, 24 h. activation, % at 6.8 µM. 3,300 tested, under 10 active. AID 743051;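 active = mean activation of the triplicate above a set limit carried over from the primary screen, none filed active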
Large screens that a line does not name were inactive (follow-up assays come after a bar, where shown).

O=C(CCNS(=O)(=O)c1ccccc1)Nc1ccccc1	none
C=CCN1[C@@H](C)COc2cccc(F)c2S1(=O)=O	none (no result: DAX1 inh-2)
O=C(COc1ccc(Br)cc1Cl)NC(=S)N1CCc2ccccc21	ssDAF12 agonist 1.0, hgDAF12 agonist 13, hcDAF-12 act 6.2 | hgDAF12 ag inactive | LXRb DAF12 ctr inactive
Cc1ccccc1C(=O)NC(=S)Nc1ccccc1N1CCCC1	none
CC1=C(C(=O)Nc2ccccn2)C(c2ccc(Br)cc2)NC(=S)N1 (centres undefined)	hgDAF12 agonist 16.6, hcDAF-12 act 5.7 | hgDAF12 ag inactive | LXRb DAF12 ctr inactive
CCSc1ccc2cc(OC)ccc2[n+]1CC	none
O=C(Nc1ccc(NC(=O)C2CCCCC2)cn1)c1ccco1	DAX1 inh-1 4.3, hgDAF12 agonist 16.2, hcDAF-12 act 6.4 | hgDAF12 ag 10.8 | LXRb DAF12 ctr inactive
CCc1ccc(NC(=O)CSc2ccccn2)cc1	hgDAF12 agonist 14.3 | hgDAF12 ag inactive | LXRb DAF12 ctr inactive
COc1cccc2cc(-c3ccccc3)c(=O)oc12	hgDAF12 agonist 16.0, hcDAF-12 act 5.8 | hgDAF12 ag 14.0 | LXRb DAF12 ctr inactive
O=C1NC(Cc2ccccc2)c2nc3ccccc3c(=O)n2-c2cc3ccccc3cc21 (centres undefined)	none
CCN(CC)C(=O)CSc1nnc(-c2ccccc2)o1	hgDAF12 agonist 18.1 | hgDAF12 ag 12.2 | LXRb DAF12 ctr inactive
COc1ccccc1NC(=O)Nc1ccc(C(=O)N2CCCCC2)cc1	hgDAF12 agonist 14 | hgDAF12 ag 11 | LXRb DAF12 ctr inactive
CCOc1ccc(/C=C2/SC(=O)NC2=S)cc1	none
COc1ccc(N2C(=O)c3ccccc3NC23CCCC3)cc1	DAX1 inh-1 4.5, hgDAF12 agonist 14 | hgDAF12 ag inactive | LXRb DAF12 ctr inactive
Cc1nn2c(N)c(-c3ccccc3)cnc2c1-c1ccc(Cl)cc1	hgDAF12 agonist 14 | hgDAF12 ag 17 | LXRb DAF12 ctr inactive
Cc1cccc(/C(N)=N/OC(=O)c2cccnc2)c1	ssDAF12 agonist 1.1, hgDAF12 agonist 20.4 | hgDAF12 ag 11.3 | LXRb DAF12 ctr inactive
Cc1cccc(/C=C\c2nc3ccccc3c(=O)[nH]2)c1	DAX1 inh-1 3.6, hgDAF12 agonist 15 | hgDAF12 ag 21 | LXRb DAF12 ctr inactive
O=C(N/N=C/c1ccc(O)cc1)c1cccc(N/N=C/c2ccc(O)cc2)c1	none
CC(C)c1ccc(NC(=S)NC2CCCCCC2)cc1	hgDAF12 agonist 16 | hgDAF12 ag inactive | LXRb DAF12 ctr inactive
CN1CCSc2ccc(C(=O)Nc3ccc(Cl)cc3)cc21	hgDAF12 agonist 17.9, DAX1 inh-2 7.0 | hgDAF12 ag 17.1 | LXRb DAF12 ctr inactive
O=C(CSc1ccccn1)Nc1ccc2c(c1)OCO2	none (no result: DAX1 inh-2)
N#Cc1ccc(Cn2ccc3ccc(-c4ccc5ccn(C(=O)c6ccccc6)c5c4)cc32)cc1	none (no result: DAX1 inh-2)
Cc1cc([N+](=O)[O-])ccc1NC(=O)CCC(=O)N1CCCCCC1	none
COC(=O)COc1cccc(NC(=O)c2ccc(C)cc2)c1	none
CCOC(=O)c1oc2ccccc2c1COC(=O)C(C)NC(=O)c1ccco1 (centres undefined)	none
Cc1ccc(NC2=Nc3ccccc3CC2)cc1	hgDAF12 agonist 13.7, hcDAF-12 act 6.3 | hgDAF12 ag 17.2 | LXRb DAF12 ctr inactive
Cc1ccc(/C=C/C(=O)c2ccc(N3CCOCC3)cc2)s1	hgDAF12 agonist 14 | hgDAF12 ag inactive | LXRb DAF12 ctr inactive
COC(=O)c1ccccc1NC(=O)COC(=O)CO/N=C(\C)c1ccc2c(c1)OCO2	none
S=C1Nc2ccccc2CS1	none
ON=Cc1ccnc2ccccc12	none
Cc1ccc(NC2=C(Cl)C(=O)N(C3CCCCC3)C2=O)cc1	none
CCC(=O)Nc1cccc(NC(=S)NC(=O)c2cc3ccccc3o2)c1	hgDAF12 agonist 16 | hgDAF12 ag 22 | LXRb DAF12 ctr inactive
Cc1cc(NC(=O)Nc2cccc(F)c2)n(-c2ccccc2)n1	none (no result: DAX1 inh-2)
Cc1ccc(-n2c(SCC(=O)c3ccc(F)cc3)nnc2-c2cccnc2)cc1	none (no result: DAX1 inh-2)
CC(=O)Nc1cnc(-c2cc(C)c(O)c(C)c2)cn1	none (no result: DAX1 inh-2)
COCc1cn(-c2cccc(-c3noc4c3C(=O)N(CC(=O)N3CCOCC3)CC4)c2)nn1	none (no result: DAX1 inh-2)
CCCCCn1c(=O)[nH]c2cc(C(=O)O)ccc2c1=O	none
COC(=O)[C@]12C[C@H](CC(=O)NCCC(C)C)C(=O)N(Cc3cccc4ccccc34)C1=C[C@H](C1CCCC1)O[C@@H]2C	none (no result: DAX1 inh-2)
O=C(N/N=C/c1ccccn1)c1c[nH]c2ccccc12	hgDAF12 agonist 15 | hgDAF12 ag 13 | LXRb DAF12 ctr inactive
CCCCNC(=O)[C@@H]1CC=C[C@@H]2CCN(C3CC3)C(=O)[C@@H]21	none
Fc1cccc(Cc2c(-c3cccc(Cl)c3)nc3ccc(Cl)cn23)c1	none (no result: DAX1 inh-2)
COCC(C)Nc1ncnc2c1cnn2-c1ccc(Cl)cc1 (centres undefined)	DAX1 inh-1 4.0, hgDAF12 agonist 18, hcDAF-12 act 5.8 | hgDAF12 ag 11 | LXRb DAF12 ctr inactive
O=C(COC(=O)c1cccc(S(=O)(=O)N2CCCCC2)c1)NCc1ccccc1	none
O=C(N/N=C/c1ccc(Cl)cc1Cl)c1cccc(F)c1	hgDAF12 agonist 15 | hgDAF12 ag 15 | LXRb DAF12 ctr inactive
CCc1ccc(C(=O)Nc2cc3c(cc2Cl)OCCCO3)cc1	hgDAF12 agonist 14 | hgDAF12 ag 14 | LXRb DAF12 ctr inactive
COC(=O)[C@H](Cc1ccccc1)N[C@H](c1ccc(OC)cc1)[C@@H](O)Cc1ccccc1	none (no result: DAX1 inh-2)
COc1ccc(S(=O)(=O)NCc2ccncc2)cc1NC(=O)c1ccccc1	none
COc1ccc(C(=O)NNC(=O)CN(C)S(=O)(=O)c2ccc(Cl)cc2)c(OC)c1OC	none
O=C(Nc1ncccc1O)c1ccc(S(=O)(=O)NCc2ccco2)cc1	DAX1 inh-1 4.3, hgDAF12 agonist 21.3 | hgDAF12 ag 20.2 | LXRb DAF12 ctr inactive
COc1ccc(C2Nc3ccccc3C(=O)N2NC(C)=O)cc1OC (centres undefined)	none
Cc1noc(C)c1CCC(=O)NC1CCCN(Cc2ccc(CC(C)C)cc2)C1 (centres undefined)	none
CCn1c(O)c(C=Nc2ccccc2)sc1=S	ssDAF12 agonist 0.9, hgDAF12 agonist 15.6 (no result: DAX1 inh-2) | hgDAF12 ag 17.6 | LXRb DAF12 ctr inactive
COc1ccc2cc(-c3ccccc3)c(=O)oc2c1	hgDAF12 agonist 13.8 | hgDAF12 ag 16.2 | LXRb DAF12 ctr inactive
Cc1ccc(C(=O)NCCN(C)C)c(C)c1	none
COc1cccc(/C=N/NC(=S)Nc2cccc(C(=O)O)c2)c1O	hgDAF12 agonist 17 | hgDAF12 ag inactive | LXRb DAF12 ctr inactive
CCC(/C=N/NC(=O)c1ccccc1F)CC	hgDAF12 agonist 18, DAX1 inh-2 5.3 | hgDAF12 ag inactive | LXRb DAF12 ctr inactive
O=C1CCC2(CCC(c3ccccc3)CC2)N1CCO (centres undefined)	none (no result: DAX1 inh-2)

Screening data: PubChem BioAssay, The Scripps Research Institute Molecular Screening Center
